What all share (experiment): glycan array binding signal (z-score within array); higher = stronger binding
Assay [1] deals with Fuc(a1-2)[GalNAc(a1-3)]Gal(b1-3)GlcNAc(b1-6)GalNAc. The note with it: glycan notation: IUPAC condensed, linker removed. Summed up: (§1)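 Negative Z-scores can be read as non-binding. The Z-score is calculated within each array and then averaged across arrays of one protein sequence at different concentrations or buffers and across linkers. Arrays, 3228 in all, were curated from the Consortium for Functional Glycomics database and kept only where the protein sequence was available.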

The subject of assay [2] is Fuc(a1-2)[GalNAc(a1-4)]Gal(b1-4)GlcNAc. The following applies: glycan notation: IUPAC condensed, linker removed. Summed up: as §1
In assay [3] the test system is Fuc(a1-2)[GalNAc(a1-3)]Gal(b1-3)GlcNAc(b1-2)Man(a1-3)[Fuc(a1-2)[GalNAc(a1-3)]Gal(b1-3)GlcNAc(b1-2)Man(a1-6)]Man(b1-4)GlcNAc(b1-4)GlcNAc. The note with it: glycan notation: IUPAC condensed, linker removed. Summed up: as §1
Assay [4] concerns Fuc(a1-2)[GalNAc(a1-3)]Gal(b1-4)[Fuc(a1-3)]GlcNAc. The note with it: glycan notation: IUPAC condensed, linker removed. An outline of the steps:
as §1

The subject of assay [5] is Fuc(a1-2)[GalNAc(b1-3)]Gal. The note with it: glycan notation: IUPAC condensed, linker removed. Summed up:
as §1

Assay [6] deals with Fuc(a1-2)[GalNAc(a1-3)]Gal(b1-3)GlcNAc. The note with it: glycan notation: IUPAC condensed, linker removed. Summed up:
as §1

In assay [7] the test system is Fuc(a1-2)[GalNAc(a1-3)]Gal(b1-4)GlcNAc. The following applies: glycan notation: IUPAC condensed, linker removed. An outline of the steps: as §1
Assay [8] has as its system Fuc(a1-2)[GalNAc(a1-3)]Gal(b1-4)GlcNAc(b1-3)Gal(b1-4)GlcNAc. The note with it: glycan notation: IUPAC condensed, linker removed. Summed up:
as §1

Assay [9] relates to Fuc(a1-2)[GalNAc(a1-3)]Gal(b1-4)GlcNAc(b1-6)GalNAc. The following applies: glycan notation: IUPAC condensed, linker removed. Summed up:
as §1

Assay [10] concerns Fuc(a1-3)[Gal(b1-4)]GlcNAc(b1-2)Man. The note with it: glycan notation: IUPAC condensed, linker removed; mutation: R125K. An outline of the steps:
as §1

In assay [11] the test system is Fuc(a1-3)[Gal(b1-4)]GlcNAc(b1-2)Man(a1-6)[Gal(b1-4)GlcNAc(b1-2)Man(a1-3)]Man(b1-4)GlcNAc(b1-4)GlcNAc. The note with it: glycan notation: IUPAC condensed, linker removed. An outline of the steps:
as §1

Assay [12] concerns Fuc(a1-2)[GalNAc(a1-3)]Gal. The following applies: glycan notation: IUPAC condensed, linker removed. An outline of the steps:
as §1

The test system of assay [13] is Fuc(a1-2)[GalNAc(a1-3)]Gal(b1-4)Glc. The following applies: glycan notation: IUPAC condensed, linker removed. An outline of the steps: as §1
In assay [14] the test system is Fuc(a1-2)[GalNAc(a1-3)]Gal(b1-4)GlcNAc(b1-3)GalNAc. The following applies: glycan notation: IUPAC condensed, linker removed. Summed up:
as §1

In assay [15] the test system is Fuc(a1-3)[Gal(b1-4)]Glc6S. The following applies: glycan notation: IUPAC condensed, linker removed. An outline of the steps:
as §1

In assay [16] the test system is Fuc(a1-2)[GalNAc(a1-3)]Gal(b1-3)GlcNAc(b1-3)GalNAc. The note with it: glycan notation: IUPAC condensed, linker removed. An outline of the steps: as §1
Assay [17] deals with Fuc(a1-2)[GalNAc(a1-3)]Gal(b1-4)GlcNAc(b1-2)Man(a1-3)[Fuc(a1-2)[GalNAc(a1-3)]Gal(b1-4)GlcNAc(b1-2)Man(a1-6)]Man(b1-4)GlcNAc(b1-4)GlcNAc. The note with it: glycan notation: IUPAC condensed, linker removed. An outline of the steps:
as §1

Assay [18] relates to Fuc(a1-2)[GalNAc(a1-3)]Gal(b1-4)GlcNAc(b1-3)Gal(b1-4)GlcNAc(b1-3)Gal(b1-4)GlcNAc. The note with it: glycan notation: IUPAC condensed, linker removed. An outline of the steps:
as §1

Assay [19] concerns Fuc(a1-2)[GalNAc(a1-3)]Gal(b1-4)[Fuc(a1-3)]GlcNAc(b1-3)GalNAc. The following applies: glycan notation: IUPAC condensed, linker removed. Summed up: as §1
Assay [20] relates to Fuc(a1-2)[GalNAc(a1-3)]Gal(b1-4)GlcNAc(b1-2)Man. The following applies: glycan notation: IUPAC condensed, linker removed. Summed up: as §1

Shown is part of a subset that was picked to be rich in the strongest signals.

Chain of Aggrecan (Rattus norvegicus), NP_071526 (chain, as listed by the source): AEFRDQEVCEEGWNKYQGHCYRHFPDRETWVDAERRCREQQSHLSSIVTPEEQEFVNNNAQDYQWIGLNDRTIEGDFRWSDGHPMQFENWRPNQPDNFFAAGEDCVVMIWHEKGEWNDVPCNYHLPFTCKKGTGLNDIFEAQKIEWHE
Chain of CHI3L1 (Homo sapiens), P36222 (P36222 whole entry): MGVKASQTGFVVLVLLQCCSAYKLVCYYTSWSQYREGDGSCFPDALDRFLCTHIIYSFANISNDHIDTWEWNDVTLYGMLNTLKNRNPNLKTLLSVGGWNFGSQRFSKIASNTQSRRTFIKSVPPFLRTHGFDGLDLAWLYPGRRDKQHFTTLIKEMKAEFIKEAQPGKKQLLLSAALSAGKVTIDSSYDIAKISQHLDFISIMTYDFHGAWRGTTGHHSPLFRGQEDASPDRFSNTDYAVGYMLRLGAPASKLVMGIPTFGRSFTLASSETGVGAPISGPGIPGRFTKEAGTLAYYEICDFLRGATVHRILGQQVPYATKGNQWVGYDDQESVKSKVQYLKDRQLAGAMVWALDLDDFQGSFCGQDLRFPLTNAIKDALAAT
Chain of PILRb (Mus musculus), Q2YSF2 (Q2YSF2 entry or part of it): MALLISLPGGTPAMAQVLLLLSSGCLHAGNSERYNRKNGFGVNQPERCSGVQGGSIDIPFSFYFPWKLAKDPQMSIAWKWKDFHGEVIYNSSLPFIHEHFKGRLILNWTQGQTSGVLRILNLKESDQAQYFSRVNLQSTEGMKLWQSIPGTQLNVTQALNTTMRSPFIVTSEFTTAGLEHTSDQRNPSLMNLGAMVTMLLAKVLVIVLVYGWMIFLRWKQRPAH
Chain of 6RG (Lolium perenne) (chain, as listed by the source): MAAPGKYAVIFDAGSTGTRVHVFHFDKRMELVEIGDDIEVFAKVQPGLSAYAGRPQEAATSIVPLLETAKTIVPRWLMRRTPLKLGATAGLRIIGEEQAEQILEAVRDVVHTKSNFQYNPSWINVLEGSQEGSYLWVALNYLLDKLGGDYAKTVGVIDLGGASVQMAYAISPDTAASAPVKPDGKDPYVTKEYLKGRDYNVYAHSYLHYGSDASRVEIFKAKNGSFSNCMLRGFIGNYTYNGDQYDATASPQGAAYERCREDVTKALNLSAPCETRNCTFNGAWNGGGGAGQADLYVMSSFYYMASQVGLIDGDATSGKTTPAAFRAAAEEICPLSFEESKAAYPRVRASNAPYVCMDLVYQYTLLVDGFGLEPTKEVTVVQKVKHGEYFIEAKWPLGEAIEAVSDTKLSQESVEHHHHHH
Chain of 6RG (Lolium perenne), B9U140 (B9U140 entry or part of it): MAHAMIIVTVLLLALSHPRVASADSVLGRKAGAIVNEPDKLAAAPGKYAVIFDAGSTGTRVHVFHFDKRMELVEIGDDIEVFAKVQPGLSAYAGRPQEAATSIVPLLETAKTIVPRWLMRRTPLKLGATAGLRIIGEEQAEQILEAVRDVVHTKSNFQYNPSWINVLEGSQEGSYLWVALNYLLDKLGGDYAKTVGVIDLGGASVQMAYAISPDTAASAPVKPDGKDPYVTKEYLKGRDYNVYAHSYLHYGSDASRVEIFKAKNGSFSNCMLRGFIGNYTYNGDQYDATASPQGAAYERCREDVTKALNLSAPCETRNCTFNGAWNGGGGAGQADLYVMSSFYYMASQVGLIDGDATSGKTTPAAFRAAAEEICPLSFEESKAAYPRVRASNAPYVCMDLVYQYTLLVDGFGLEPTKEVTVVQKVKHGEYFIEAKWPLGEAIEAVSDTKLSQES
Chain of Avaren (Actinomycete K97) (chain, as listed by the source): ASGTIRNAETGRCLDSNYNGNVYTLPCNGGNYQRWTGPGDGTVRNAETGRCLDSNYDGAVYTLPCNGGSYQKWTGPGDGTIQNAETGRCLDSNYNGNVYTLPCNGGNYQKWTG
Chain of wLAT-1A (Homo sapiens), Q01650 (Q01650 whole entry): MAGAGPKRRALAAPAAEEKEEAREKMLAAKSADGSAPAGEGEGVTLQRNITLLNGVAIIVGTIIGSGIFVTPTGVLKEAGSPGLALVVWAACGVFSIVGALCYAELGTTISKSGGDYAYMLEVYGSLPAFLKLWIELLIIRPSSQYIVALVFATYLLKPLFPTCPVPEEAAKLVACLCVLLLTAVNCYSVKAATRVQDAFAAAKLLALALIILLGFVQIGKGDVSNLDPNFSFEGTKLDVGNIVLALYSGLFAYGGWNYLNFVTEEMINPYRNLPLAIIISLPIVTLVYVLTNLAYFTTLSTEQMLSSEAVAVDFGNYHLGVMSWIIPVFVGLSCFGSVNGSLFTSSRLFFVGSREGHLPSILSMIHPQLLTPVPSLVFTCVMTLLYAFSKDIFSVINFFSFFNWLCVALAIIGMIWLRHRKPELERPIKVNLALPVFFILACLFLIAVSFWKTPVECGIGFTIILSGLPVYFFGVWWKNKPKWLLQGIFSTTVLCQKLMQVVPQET
Chain of Neurocan (Homo sapiens), O14594 (O14594 other isoform, or with tags, fused parts or gaps): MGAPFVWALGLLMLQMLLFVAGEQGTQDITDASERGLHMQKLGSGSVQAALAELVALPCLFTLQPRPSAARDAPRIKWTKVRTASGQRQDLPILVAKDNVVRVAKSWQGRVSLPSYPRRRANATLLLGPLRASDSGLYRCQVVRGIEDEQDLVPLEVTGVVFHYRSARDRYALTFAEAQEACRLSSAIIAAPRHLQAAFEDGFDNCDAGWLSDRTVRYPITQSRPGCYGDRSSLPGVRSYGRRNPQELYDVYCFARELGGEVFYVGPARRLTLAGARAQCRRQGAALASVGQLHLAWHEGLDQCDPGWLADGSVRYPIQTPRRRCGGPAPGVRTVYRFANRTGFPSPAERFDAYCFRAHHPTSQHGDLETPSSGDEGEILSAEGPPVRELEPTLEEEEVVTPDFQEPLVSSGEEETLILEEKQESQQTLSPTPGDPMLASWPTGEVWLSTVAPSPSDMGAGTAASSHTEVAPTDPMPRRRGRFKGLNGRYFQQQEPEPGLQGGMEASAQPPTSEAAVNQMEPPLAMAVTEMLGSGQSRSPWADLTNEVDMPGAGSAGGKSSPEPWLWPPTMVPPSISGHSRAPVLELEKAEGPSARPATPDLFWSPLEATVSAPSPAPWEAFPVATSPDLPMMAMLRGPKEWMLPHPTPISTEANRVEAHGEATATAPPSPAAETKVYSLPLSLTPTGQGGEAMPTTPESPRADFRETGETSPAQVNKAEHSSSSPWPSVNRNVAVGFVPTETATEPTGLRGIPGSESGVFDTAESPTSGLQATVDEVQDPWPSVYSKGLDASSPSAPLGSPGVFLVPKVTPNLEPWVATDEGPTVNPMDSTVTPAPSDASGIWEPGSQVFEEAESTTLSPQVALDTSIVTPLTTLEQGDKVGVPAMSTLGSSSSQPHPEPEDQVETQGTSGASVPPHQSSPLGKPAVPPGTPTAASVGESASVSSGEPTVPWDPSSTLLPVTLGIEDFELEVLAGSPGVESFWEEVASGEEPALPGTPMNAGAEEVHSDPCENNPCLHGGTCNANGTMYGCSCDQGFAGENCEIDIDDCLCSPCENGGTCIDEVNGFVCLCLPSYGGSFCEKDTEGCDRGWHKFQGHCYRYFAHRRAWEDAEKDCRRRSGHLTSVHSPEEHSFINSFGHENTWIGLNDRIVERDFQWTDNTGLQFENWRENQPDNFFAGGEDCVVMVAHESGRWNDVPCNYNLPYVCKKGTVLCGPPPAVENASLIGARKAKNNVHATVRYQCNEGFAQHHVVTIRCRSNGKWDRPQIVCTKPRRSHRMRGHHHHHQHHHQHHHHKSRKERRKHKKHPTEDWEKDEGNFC

With Avaren (Actinomycete K97), the “glycan array binding signal (z-score)” value in assay [1] is -0.139; in assay [2], -0.123.
For Aggrecan (Rattus norvegicus), NP_071526, the figures for the “glycan array binding signal (z-score)” value in assay [3], in assay [4] and in assay [5] were -0.131, 0.401 and 17.3, respectively.
Turning to 6RG (Lolium perenne), B9U140, the “glycan array binding signal (z-score)” value in assay [6] was -0.169; in assay [7], -0.075.
In the case of Siglec-8 (Homo sapiens), Q9NYZ4, the “glycan array binding signal (z-score)” value in assay [8] (mutation: R125K) is -0.346; in assay [9] (mutation: R125K), -0.119; in [7] (mutation: R125K), -0.376; in assay [10], -0.3.
With 6RG (Lolium perenne), the “glycan array binding signal (z-score)” value in [2] is -0.148; in assay [11], -0.247.
For Neurocan (Homo sapiens), O14594, the “glycan array binding signal (z-score)” value in [12] was -0.021.
On to wLAT-1A (Homo sapiens), Q01650, for which, in assay [13], the “glycan array binding signal (z-score)” value amounted to 0.692.
With CHI3L1 (Homo sapiens), P36222, the “glycan array binding signal (z-score)” value in [1] is -0.064; in [8], -0.12; in assay [14], -0.124; in assay [5], 0.059; in assay [15] it was -0.082.
As to PILRb (Mus musculus), Q2YSF2, the “glycan array binding signal (z-score)” value is 1.35 in assay [16]; -0.328 in assay [17]; -0.069 in [18]; 11.4 in assay [19]; 2.67 in assay [4]; -0.477 in [11].
Consider MpAFP RI GFP (Marinomonas primoryensis), for which the “glycan array binding signal (z-score)” value in assay [3] is -0.022; in assay [20] it was -0.489; in assay [9], -0.439; in assay [12] it was -0.389.

For the origin of these results see the supplement of paper PMC8728848.
